Results taken from PubChem BioAssay (NCI).
About 83,000 compounds went through this panel and 20% of them were active in at least one assay; those are over-represented in the sample as a whole.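 48-hour exposure, single concentration, 96-well plates; percent growth endpoint where 0 means no net growth. Active: below 10.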 Active and inactive are the calls of the source.

What was measured:
Experiment in all cases: NCI-60 one-dose screen, 48 h (100 = growth as untreated, 0 = no growth, -100 = all killed)
Conditions in all cases: 10 µM unless noted
SR leukemia = tested on: SR leukemia
RPMI-8226 leukemia = tested on: RPMI-8226 leukemia
OVCAR-8 ovarian = tested on: OVCAR-8 ovarian
OVCAR-5 ovarian = tested on: OVCAR-5 ovarian
OVCAR-4 ovarian = tested on: OVCAR-4 ovarian
SK-OV-3 ovarian = tested on: SK-OV-3 ovarian
IGROV1 ovarian = tested on: IGROV1 ovarian
OVCAR-3 ovarian = tested on: OVCAR-3 ovarian
HS 578T breast = tested on: HS 578T breast
NCI/ADR-RES ovarian = tested on: NCI/ADR-RES ovarian
T-47D breast = tested on: T-47D breast
BT-549 breast = tested on: BT-549 breast
MDA-MB-435 melanoma = tested on: MDA-MB-435 melanoma
SW-620 colon = tested on: SW-620 colon
MCF7 breast = tested on: MCF7 breast
HCT-116 colon = tested on: HCT-116 colon
HCC-2998 colon = tested on: HCC-2998 colon
KM12 colon = tested on: KM12 colon

Measured: growth

CSc1ccc(N=C=C(c2ccccc2)c2ccccc2)cc1
inactive: SR leukemia 50.7% | RPMI-8226 leukemia 88.5% | OVCAR-8 ovarian 89% | OVCAR-5 ovarian 93.2% | OVCAR-4 ovarian 110% | SK-OV-3 ovarian 90.1% | IGROV1 ovarian 95.7% | OVCAR-3 ovarian 103% | HS 578T breast 86.8% | NCI/ADR-RES ovarian 104% | T-47D breast 81.9% | BT-549 breast 88.9% | MDA-MB-435 melanoma 97.4% | SW-620 colon 86% | MCF7 breast 78.5% | HCT-116 colon 89.3% | HCC-2998 colon 100% | KM12 colon 102%

O=C(O)c1cn(C2CC2)c2cc(N3CCN(Cc4nc5c(cnn5-c5ccc([N+](=O)[O-])cc5)c(=O)[nH]4)CC3)c(F)cc2c1=O
inactive: SR leukemia 97.5% | RPMI-8226 leukemia 98% | OVCAR-8 ovarian 99.9% | OVCAR-5 ovarian 103% | OVCAR-4 ovarian 91.9% | SK-OV-3 ovarian 105% | IGROV1 ovarian 94.2% | OVCAR-3 ovarian 112% | HS 578T breast 105% | NCI/ADR-RES ovarian 106% | T-47D breast 104% | BT-549 breast 96.1% | MDA-MB-435 melanoma 100% | SW-620 colon 105% | MCF7 breast 91.5% | HCT-116 colon 99.8% | HCC-2998 colon 112% | KM12 colon 107%

Nc1nc2c(c3ncccc13)C(c1cccc(Br)c1)Cc1ncccc1-2 (stereo not given)
inactive: RPMI-8226 leukemia 34% | OVCAR-8 ovarian 26.6% | OVCAR-5 ovarian 50.6% | OVCAR-4 ovarian 58% | SK-OV-3 ovarian 16.5% | IGROV1 ovarian 42% | HS 578T breast 37.2% | NCI/ADR-RES ovarian 11.4% | T-47D breast 29.3% | BT-549 breast 24.8% | SW-620 colon 29.1% | MCF7 breast 16.5% | HCT-116 colon 11.5% | HCC-2998 colon 25.4% | KM12 colon 18.4%
active: SR leukemia 2.96% | OVCAR-3 ovarian -8.61% | MDA-MB-435 melanoma 1.43%

CC[C@]12C=CCN3CC[C@@]4(c5ccc(OC)cc5N(C)[C@H]4[C@@](O)(C(=O)OC)[C@@H]1OC(=O)CCC(=O)N[C@@H](Cc1c[nH]c4ccccc14)C(=O)OC)[C@@H]32
inactive: OVCAR-8 ovarian 93.9% | OVCAR-5 ovarian 90.8% | OVCAR-4 ovarian 89.9% | SK-OV-3 ovarian 100% | IGROV1 ovarian 101% | OVCAR-3 ovarian 86.4% | HS 578T breast 79.4% | NCI/ADR-RES ovarian 105% | T-47D breast 67.8% | BT-549 breast 115% | MDA-MB-435 melanoma 95.3% | SW-620 colon 96.4% | MCF7 breast 90% | HCT-116 colon 100% | HCC-2998 colon 70.6% | KM12 colon 106%
active: SR leukemia -43.1% | RPMI-8226 leukemia -33.4%

O=C(CCCN1CCOCC1)Nc1ccc(Cn2nnc3c2C(=O)c2nnn(Cc4ccc(NC(=O)CCCN5CCOCC5)cc4)c2C3=O)cc1
active: OVCAR-4 ovarian -65.7% | IGROV1 ovarian 3.22% | OVCAR-3 ovarian -1.11% | T-47D breast -16.5% | MDA-MB-435 melanoma -78.9% | MCF7 breast -58.6% | HCT-116 colon 0.281%
inactive: SR leukemia 10.6% | RPMI-8226 leukemia 37.5% | OVCAR-8 ovarian 38.5% | OVCAR-5 ovarian 121% | SK-OV-3 ovarian 92.1% | HS 578T breast 101% | NCI/ADR-RES ovarian 102% | BT-549 breast 42.6% | SW-620 colon 30.2% | HCC-2998 colon 13.1% | KM12 colon 65.3%
